Over roughly 1,600 compounds, “plate-normalized OD600 growth (mean of duplicates)” has its median near 0.31; the lowest 2% begin near 0.23. The list comes from a sample in which the lowest values are over-represented; it also holds similar structures and randomly drawn compounds.
System: Escherichia coli BW25113
Test: plate-normalized OD600 growth (mean of duplicates) (OD600 (normalized)); higher = more growth (less inhibition)
Conditions: 10 µM
Experimental: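 E. coli BW25113 in LB (100 µl, 96-well, no shaking) was exposed to 10 µM of each compound (here the ChemBridge subset of a ~30,000-member library) and grown at 37°C for 24 h or 15°C for 48 h, in duplicate. Growth was read as OD600 and the duplicate ODs were normalized across screening plates to correct plate-to-plate variation.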

Row | Structure (SMILES) | plate-normalized OD600 growth (temperature: 15°C, 48 h) | plate-normalized OD600 growth (temperature: 37°C, 24 h)
1 | Cc1ccc(OCCCNC(C)(C)C)cc1 | 0.244 | 0.608
2 | Nc1ccc(Cl)cc1SCC(=O)O | 0.242 | 0.599
3 | CCCC(=O)NC(c1ccccc1)c1ccccc1 | 0.265 | 0.637
4 | O=C(/C=C/c1ccc(-c2ccc(F)cc2)o1)c1cccs1 | 0.253 | 0.617
5 | CCc1ccccc1NS(=O)(=O)c1ccc(F)cc1 | 0.21 | 0.618
6 | O=C(CC1Nc2ccccc2NC1=O)Nc1ccc(Cl)cc1 (centres undefined) | 0.215 | 0.6
7 | COc1ccc(CNC2C3CC4CC(C3)CC2C4)c(OC)c1 (centres undefined) | 0.224 | 0.615
8 | COc1cccc(NC(=O)c2ccncc2)c1 | 0.261 | 0.618
9 | Cc1ccccc1C(=O)N1CCCCC1CO (centres undefined) | 0.294 | 0.624
10 | CCOc1ccc(Br)cc1/C=C(\C#N)c1nc2ccccc2[nH]1 | 0.255 | 0.657
11 | N#CCCN(CCN1CCCC1)S(=O)(=O)c1cccc2nsnc12 | 0.253 | 0.624
12 | O=C(O)Cn1c2ccccc2c2cc([N+](=O)[O-])ccc21 | 0.226 | 0.625
13 | Cn1cc(/C=C/c2nc3ccccc3c(=O)[nH]2)c2ccccc21 | 0.248 | 0.604
14 | CCCCOc1ccc(CN2CCN(CCOCCO)CC2)cc1 | 0.216 | 0.626
15 | COc1cc2c(cc1OC)C(c1cc(OC)c(OC)c(OC)c1)N(C)CC2 (centres undefined) | 0.244 | 0.624
16 | C=CCSc1nc(O)c(CC)c(=O)n1-c1ccccc1 | 0.233 | 0.62
17 | O=C(COc1ccc(Cl)cc1Cl)Nc1ccc(C(=O)O)cc1 | 0.261 | 0.618
18 | COc1ccc(N/C=C(/c2cc(O)ccc2O)[N+](=O)[O-])cc1 | 0.255 | 0.624
19 | O=C(c1ccccc1[N+](=O)[O-])N1CCN(C(c2ccccc2)c2ccccc2)CC1 | 0.259 | 0.627
20 | CC1(C)CC(=O)C2=C(C1)Nc1ccccc1NC2c1ccccc1F (centres undefined) | 0.25 | 0.618
21 | CN(CCCc1ccccc1)CCc1ccccn1 | 0.26 | 0.659
22 | COc1ccc(CN2CCCN(C)CC2)cc1Br | 0.229 | 0.632
23 | CCCCOc1ccc(C2(C)CC(=O)NC2=O)cc1 (centres undefined) | 0.258 | 0.634

Row | Structure (SMILES) | plate-normalized OD600 growth (temperature: 15°C, 48 h) | plate-normalized OD600 growth (temperature: 37°C, 24 h)
24 | CN1CCN(C(=O)CC(c2ccccc2)c2ccccc2)CC1 | 0.253 | 0.62
25 | O=[N+]([O-])c1ccc(CNC2CCCC2)cc1 | 0.254 | 0.621
26 | CC(=O)NC(C)(CC(=O)c1ccccc1)c1ccccc1 (centres undefined) | 0.227 | 0.639
27 | COc1ccc(N2C(=O)CC(N3CCN(c4ccc(F)cc4)CC3)C2=O)cc1 (centres undefined) | 0.24 | 0.59
28 | CC1(C)CC(=O)C=C(Nc2ccc(F)c(F)c2)C1 | 0.247 | 0.617
29 | N#CC1=C(N)Oc2cc(N)ccc2C1c1ccc(Br)s1 (centres undefined) | 0.262 | 0.636
30 | c1ccc2c(c1)CCN(Cc1ccncc1)C2 | 0.236 | 0.651
31 | COc1ccc(C(C)=O)cc1Cc1c(O)nc(SC)[nH]c1=O | 0.247 | 0.629
32 | Cc1ccccc1OCCCCN1CCCCC1 | 0.265 | 0.623
33 | NC1CCCc2c1[nH]c1ccc([N+](=O)[O-])cc21 (centres undefined) | 0.173 | 0.552
34 | COc1ccc(-c2cn3ccccc3n2)cc1F | 0.229 | 0.633
35 | COc1ccc(CN2CCCN(C)CC2)c(OC)c1 | 0.25 | 0.619
36 | O=[N+]([O-])c1ccc2[nH]c3c(c2c1)CCCC3NC1CCN(CCc2ccccc2)CC1 (centres undefined) | 0.249 | 0.578
37 | CC(=O)Nc1ccc(S(=O)(=O)N2CCCC(CO)C2)cc1 (centres undefined) | 0.29 | 0.63
38 | N#CC1=C(N)NC(SCC(=O)Nc2ccc(Br)cc2)=C(C#N)C12CCCCC2 | 0.252 | 0.586
39 | O=C1c2ccccc2C(=O)C1c1nc2ccccc2[nH]1 | 0.269 | 0.667
40 | c1ccc(CCN2CCC(N3CCOCC3)CC2)cc1 | 0.239 | 0.618
41 | CC1(C)CC(n2c(NN)nc3c(c2=O)C2(CCCCC2)Cc2ccccc2-3)CCO1 (centres undefined) | 0.255 | 0.631
42 | Brc1ccc(CN2CCN(c3ccccn3)CC2)cc1 | 0.267 | 0.614
43 | Cc1ccccc1C(=O)Nc1ccc(Br)cc1 | 0.282 | 0.631
44 | O=C1CCCc2c1nc(-c1ccccc1)n2O | 0.272 | 0.662
45 | Cc1ccc(OCCCCc2c(C)n[nH]c2C)cc1 | 0.276 | 0.62
46 | CCOC(=O)N1CCN(Cc2ccc(N(C)C)cc2)CC1 | 0.219 | 0.58

Row | Structure (SMILES) | plate-normalized OD600 growth (temperature: 15°C, 48 h) | plate-normalized OD600 growth (temperature: 37°C, 24 h)
47 | O=Cc1ccc(-c2ccc(Cl)c(C(=O)O)c2)o1 | 0.268 | 0.622
48 | COc1cccc(-c2nc(Cc3ccc(Cl)cc3)no2)c1 | 0.253 | 0.601
49 | CCN(CC)CCCOc1ccc([N+](=O)[O-])cc1 | 0.246 | 0.624
50 | Cc1cc(=O)[nH]c2ccc([N+](=O)[O-])cc12 | 0.244 | 0.609
51 | COc1ccc(-c2c(C)[nH]n3c(=O)cc(-c4ccc([N+](=O)[O-])cc4)nc23)cc1 | 0.24 | 0.608
52 | Cc1nc(N)sc1-c1csc(Nc2ccc(O)cc2)n1 | 0.239 | 0.621
53 | CCOc1cc(/C=C(\C#N)c2nc(-c3ccc(OC)cc3)cs2)ccc1O | 0.262 | 0.615
54 | Cc1ccc(NC(=O)[C@@H]2C3C=CC(C3)[C@@H]2C(=O)O)c(C)c1 (some centres undefined) | 0.247 | 0.648
55 | NCC(=O)Nc1ccc(Br)cc1 | 0.227 | 0.606
56 | Cc1cc(C)n(-c2nc(-c3ccc(F)cc3)cs2)n1 | 0.254 | 0.625
57 | N#Cc1c(NC(=O)c2cc3ncc(Br)cn3n2)sc2c1CCCC2 | 0.263 | 0.623
58 | CN(C)/C=C/c1c(C=O)c2cc([N+](=O)[O-])ccc2n1C | 0.238 | 0.596
59 | Cc1ccc(S(=O)(=O)CCSc2cccc(C(=O)Nc3ccccc3)c2)cc1 | 0.243 | 0.633
60 | Cc1ccc2nc(/C(C#N)=C\c3ccco3)[nH]c2c1 | 0.242 | 0.599
61 | Cc1nc(C)c(-c2cc(C)c3c(C)nc(C)nc3n2)c(N)n1 | 0.252 | 0.617
62 | CSc1nc(C)c(C(C)=O)cc1C#N | 0.244 | 0.621
63 | O=C1c2cccc([N+](=O)[O-])c2C(=O)N1n1cnnc1 | 0.258 | 0.629
64 | CC(=O)c1sc(Nc2ccc(Oc3ccccc3)cc2)nc1C | 0.223 | 0.607
65 | CC(=O)NC(Cc1ccccc1)Cc1ccccc1 | 0.248 | 0.608
66 | CCOc1ccc(NC(=O)CC2Nc3ccccc3NC2=O)cc1 (centres undefined) | 0.273 | 0.648
67 | CCOc1ccc(Nc2nc(-c3ccc(C)c(C)c3)cs2)cc1 | 0.248 | 0.605
68 | CCCn1c(SCCC(=O)O)nc2ccccc21 | 0.257 | 0.621
69 | COc1ccc(NCc2ccc(C)s2)cc1OC | 0.244 | 0.604

Row | Structure (SMILES) | plate-normalized OD600 growth (temperature: 15°C, 48 h) | plate-normalized OD600 growth (temperature: 37°C, 24 h)
70 | CN(C)c1ccc(CN2CCc3c([nH]c4ccccc34)C2)cc1 | 0.275 | 0.622
71 | O=C(O)CSc1nccn1Cc1ccccc1 | 0.244 | 0.625
72 | O=C(Nc1ccccc1F)c1ccc([N+](=O)[O-])o1 | 0.201 | 0.592
73 | NC(=O)CCC(=O)NC12CC3CC(CC(C3)C1)C2 | 0.227 | 0.599
74 | O=S(=O)(c1ccc(Cl)c(Cl)c1)N1CCCCC1 | 0.252 | 0.619
75 | CCC1CCCCN1C(=O)c1cccc([N+](=O)[O-])c1C (centres undefined) | 0.247 | 0.612
76 | CC(C)(C)NC(=O)c1ccccc1C(=O)NC(C)(C)C | 0.263 | 0.63
77 | COC(=O)Nc1ccc(S(=O)(=O)N2CCCCC2)cc1 | 0.238 | 0.599
78 | Cc1cc(NO)nc(-c2ccc(Br)cc2)n1 | 0.221 | 0.622
79 | Cc1onc(-c2ccccc2Cl)c1C(=O)NCc1ccc2c(c1)OCO2 | 0.261 | 0.619
80 | C=CCNc1nc(-c2ccncc2)cs1 | 0.236 | 0.589
81 | O=C1CCCc2c1nn(-c1ccccc1)[n+]2[O-] | 0.249 | 0.618
82 | O=C(c1sc2ccccc2c1Cl)N1CCN(CCN2C(=O)C3C4C=CC(C4)C3C2=O)CC1 (centres undefined) | 0.243 | 0.611
83 | CCN(CC)CCN(C)C/C=C/c1ccccc1 | 0.208 | 0.608
84 | Cc1nonc1NC(=O)Nc1ccncc1 | 0.18 | 0.615
85 | CCOc1ccc(Nc2nc(-c3ccc(CC(C)C)cc3)cs2)cc1 | 0.223 | 0.624
86 | COc1ccc(NC(=O)c2ccccc2Br)c(OC)c1 | 0.258 | 0.615
87 | COc1cc(CN2CCSCC2)c([N+](=O)[O-])cc1OC | 0.23 | 0.6
88 | O=C(NC1CCCCCC1)c1ccc([N+](=O)[O-])cc1 | 0.212 | 0.629
89 | Cc1ccc(-c2csc(Nc3ccc(F)cc3)n2)cc1C | 0.218 | 0.604
90 | Cc1nnc(Sc2ccc(C=O)o2)s1 | 0.227 | 0.604
91 | N#CSc1cnc(NC2CCCCC2)s1 | 0.254 | 0.611
92 | c1ccc(OCCCCN2CCCCC2)cc1 | 0.241 | 0.621

Row | Structure (SMILES) | plate-normalized OD600 growth (temperature: 15°C, 48 h) | plate-normalized OD600 growth (temperature: 37°C, 24 h)
93 | COc1ccccc1N1C(=O)CC(N2CCN(c3ccc([N+](=O)[O-])cc3)CC2)C1=O (centres undefined) | 0.282 | 0.637
94 | CCn1c(C)c(C=O)c2cc([N+](=O)[O-])ccc21 | 0.223 | 0.608
95 | Nc1ccc(Br)cc1-c1nc2ccccc2[nH]c1=O | 0.254 | 0.608
96 | CC(Nc1cc(=O)n(C)c(=O)[nH]1)c1ccccc1 (centres undefined) | 0.254 | 0.611
97 | O=C(c1ccco1)N1CCN(c2ccc([N+](=O)[O-])cc2)CC1 | 0.244 | 0.617
98 | COc1ccc(S(=O)(=O)N2CCCC(C)C2)cc1 (centres undefined) | 0.266 | 0.639
99 | Cc1nc(N)nc(OCC(F)(F)C(F)F)c1Br | 0.221 | 0.604
100 | O=C(O)CCC(=O)Nc1ccc(-c2nc3ccccc3[nH]2)cc1 | 0.247 | 0.602
101 | CC(=O)c1ccc(NS(=O)(=O)c2cc(S(=O)(=O)c3ccccc3)ccc2C)cc1 | 0.278 | 0.649
102 | COc1ccc(-c2cc(=O)n(CCC#N)[nH]2)cc1 | 0.266 | 0.622
103 | CCN(CC)CCCOc1ccc(C)cc1 | 0.255 | 0.632
104 | CCOc1ccc(C(=O)c2ccc([N+](=O)[O-])cc2Cl)cc1 | 0.265 | 0.637
105 | COc1cccc(N2CCN(CC3CC4C=CC3C4)CC2)c1 (centres undefined) | 0.296 | 0.627
106 | CC(C)NCC(=O)NC12CC3CC(CC(C3)C1)C2 | 0.266 | 0.656
107 | N#CC1=C(N)OC2=C(C(=O)CCC2)C1c1cccnc1 (centres undefined) | 0.238 | 0.629
108 | CCN(C(=O)Cc1ccccc1)C1CCCCC1 | 0.221 | 0.606
109 | O=C(/C=C/c1ccc(-c2cc(Cl)ccc2Cl)o1)c1ccco1 | 0.25 | 0.612
110 | COc1ccc(S(=O)(=O)N2CCN(Cc3cccc(F)c3)CC2)cc1 | 0.245 | 0.614
111 | Cc1cccc(NC(=O)COc2ccc(C)c(C)c2)c1 | 0.237 | 0.601
112 | C1CCCC(NCCN2CCCCC2)CCC1 | 0.234 | 0.588
